Screening data (PubChem)
H9c2 protect – modulators protecting cardiomyocytes from myocardial damage. H9c2 cardiomyocytes, H2O2 injury protection, ATPLite, 2 h. protection from H2O2 cell death, % at 20 µM. hit rate 0.63% among 360,000;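 active means compounds giving at least 50% protection of heart cells from peroxide-induced death in the single-dose screen, raw or plate-pattern-corrected value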
ALR H2O2 inh – inhibitors of human sulfhydryl oxidase ALR; P55789; purified ALR, DTT oxidation, H2O2 HRP-luminol luminescence; inhibition, % (concentration not given with the values); hit rate 3.8% among 290,000; AID 485317;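 active means mean replicate inhibition above about 79%, with every replicate also reaching it, limit read from the data; inconclusive means only one of the two criteria met; inactive means mean below limit and not every replicate reaching it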
NTR1 agonist – NTR1 (human) agonism; P30989; NTR1-U2OS beta-arrestin-GFP spot imaging, agonist mode; activation, % at 20 µM; hit rate 0.17% among 330,000; AID 493036;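 active means activation at or above 40% of the spot to cytoplasm intensity ratio, with at least 20 cells analyzed; inconclusive means wells under 20 cells, flagged as cytotoxic or low count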
Target sequence (P30989 whole entry, looked up): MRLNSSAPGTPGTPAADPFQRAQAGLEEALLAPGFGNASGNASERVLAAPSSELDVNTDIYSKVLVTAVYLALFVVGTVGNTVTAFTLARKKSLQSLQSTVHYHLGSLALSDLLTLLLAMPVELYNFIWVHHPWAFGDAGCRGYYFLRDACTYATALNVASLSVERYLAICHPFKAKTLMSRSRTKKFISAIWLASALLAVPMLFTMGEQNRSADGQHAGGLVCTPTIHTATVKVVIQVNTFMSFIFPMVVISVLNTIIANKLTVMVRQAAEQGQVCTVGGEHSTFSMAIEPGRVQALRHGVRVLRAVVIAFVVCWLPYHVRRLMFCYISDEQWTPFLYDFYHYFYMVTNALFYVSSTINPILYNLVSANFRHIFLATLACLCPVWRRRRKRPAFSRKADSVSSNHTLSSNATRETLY
SUMO HTRF inh – SUMOylation inhibition | P63279 | HTRF SUMOylation assay, SAE1/SAE2 + UBC9, in vitro | hit rate 0.36% among 290,000 | inhibition, % at 35 µM | AID 2006; in the data active means inhibition above about 50%, passing the limit was not always enough; inconclusive means no clear call, values can overlap the other calls
Target sequence (P63279 whole entry, looked up): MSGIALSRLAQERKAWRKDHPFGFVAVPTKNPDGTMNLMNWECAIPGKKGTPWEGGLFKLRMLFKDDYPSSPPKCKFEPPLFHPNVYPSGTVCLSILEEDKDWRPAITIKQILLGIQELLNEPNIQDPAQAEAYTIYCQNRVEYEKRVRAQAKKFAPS
Large screens that a line does not name were inactive. Rows were chosen to be rich in hits. Some 3.9% of all compounds tested hit in one or more screens of this group.

Cc1ccc(S(=O)(=O)NCC(=O)NCC(=O)OCc2c(F)cccc2Cl)cc1	none
COc1cc(-c2nc3cnccn3c2Nc2ccccc2)ccc1O	ALR H2O2 inh inconclusive
O=C(O)CCc1nc2ccccc2c(=O)[nH]1	none (no result: ALR H2O2 inh)
COc1cc(/C=C2\SC(=O)N(c3cccc(Cl)c3)C2=O)cc([N+](=O)[O-])c1O	SUMO HTRF inh 82 (no result: ALR H2O2 inh)
COc1cccc(OC)c1OCCN(C)C	none (no result: ALR H2O2 inh)
O=C(Cc1coc2cc(O)ccc12)NNC(=O)c1ccc(Br)s1	ALR H2O2 inh 99.3 (no result: SUMO HTRF inh)
COc1cccc2c(N/N=C/c3ccccc3)cc(C)nc12	ALR H2O2 inh 87
O=C(Nc1ccccc1)Nc1cccc2ccccc12	none
O=C(O)c1ccccc1N/N=C\c1ccnc2ccccc12	none (no result: ALR H2O2 inh)
COc1cc(-c2nc3cnccn3c2Nc2ccc(C(C)C)cc2)ccc1O	none
O=c1c2ccccc2cnn1Cc1n[nH]c(=S)n1-c1ccccc1Cl	ALR H2O2 inh 84
O=C(NNC(=S)NC1CCCCC1)c1ccccc1O	ALR H2O2 inh 97
NNCCc1ccccc1	ALR H2O2 inh 99.1
C[C@@H]1NC(=O)[C@H](CCCN=C(N)N)NC(=O)c2cc([N+](=O)[O-])cc(I)c2OCC[C@@H](C(N)=O)NC1=O	none (no result: H9c2 protect, ALR H2O2 inh, NTR1 agonist)
CCOc1ccc(NC(=O)CN2CCN(c3ccc(F)cc3)CC2)cc1	none (no result: ALR H2O2 inh)
Cc1ccc(NC(=S)NNC(=O)Nc2ccccc2)cc1	ALR H2O2 inh 96.8
CC(=O)Nc1ccc(-c2csc(Nc3ncccn3)n2)cc1	none
O=C(CSCc1ccc(Cl)cc1Cl)Nc1ccccc1C(=O)Nc1ccc(C(=O)O)cc1	ALR H2O2 inh 97.0
C/C(=N\NC(=O)c1ccccc1C)c1cccc([N+](=O)[O-])c1	none
CCOC(=O)C1CCN(C(=O)CN(c2ccc(OC)cc2)S(=O)(=O)c2c(C)noc2C)CC1	ALR H2O2 inh 89
CCOc1cc(/C=N/NC(=O)c2ccc(-c3csc(Nc4ccc(C)cc4)n3)cc2)ccc1OCC(=O)O	none (no result: ALR H2O2 inh, NTR1 agonist)
Cc1ccc(/C=C2\SC(=S)N(CCCC(=O)NNC(=O)c3ccccc3O)C2=O)cc1	H9c2 protect 55
CC(=O)Nc1ccc(-c2csc(NCc3ccccc3)n2)cc1	none
O=C(c1ccncc1)N1CCN(C(=O)c2cccc3ccccc23)CC1	none
COc1cc(OC)cc(C(=O)Nc2ccc(C(=O)Nc3ccccc3OC)cc2)c1	H9c2 protect 51 (no result: ALR H2O2 inh, SUMO HTRF inh)
COc1ccccc1NC(=O)c1ccc(NC(=O)c2ccco2)cc1	none
CCN(CC)S(=O)(=O)c1cccc(-c2n[nH]c(=S)n2/N=C/c2ccc(OC)cc2)c1	none (no result: ALR H2O2 inh)
O=C(COC(=O)c1ccc([N+](=O)[O-])s1)Nc1ccc(Cl)cn1	H9c2 protect 55
COc1ccc(-c2nc(=S)[nH][nH]2)cc1OC	ALR H2O2 inh 100
Cc1cccc(NC(=O)CCC(=O)N/N=C/c2ccc(O)cc2O)c1	H9c2 protect 69.3
Cc1cc(C)nc(SCc2ccc(C(=O)N/N=C/c3ccccc3C(=O)O)cc2)n1	ALR H2O2 inh 91.1
COc1cc(/C=N/n2c(COc3ccccc3)n[nH]c2=S)cc(Br)c1O	ALR H2O2 inh 97.0
Nc1sccc1C(=O)c1ccccc1	ALR H2O2 inh 97.5 (no result: H9c2 protect)
COc1ccc(Nc2n[nH]c(C)c2[N+](=O)[O-])cc1	none
CC#CCCCC(=O)Nc1cc(OC)nc(OC)n1	none
COc1ccc(/C=N/NC(=O)c2cccc([N+](=O)[O-])c2)cc1O	none
O=C(c1ccc2c(c1)N(Cc1ccc(F)cc1)CCS2)N1CCOCC1	ALR H2O2 inh 99.2
O=C(Nc1cccc(N=Cc2cc(Br)cc(Br)c2O)c1)c1ccco1	H9c2 protect 50.6 (no result: NTR1 agonist)
CCC(C)c1c(O)nc(SCC(=O)c2ccccc2)[nH]c1=O (configuration not stated)	ALR H2O2 inh 99
CCCOc1ccc(Cn2c(C)nc([N+](=O)[O-])c2SCC(O)COC)cc1[N+](=O)[O-] (configuration not stated)	ALR H2O2 inh 99
CC(=S)/C=C1\Sc2ccccc2N1C	ALR H2O2 inh 83.2
Cc1ccc(C(=O)O)cc1NC(=S)NC(=O)c1ccc(-c2ccccc2)cc1	ALR H2O2 inh 98.2
COC(=O)Cc1ccc(NC(=O)c2ccc(Br)o2)cc1	none
Cc1cccc(OCCCC(=O)Nc2ccc(Cl)c(S(=O)(=O)N3CCOCC3)c2)c1	none (no result: SUMO HTRF inh)
COc1cc(/C=C2/C(=O)ON=C2c2ccccc2)ccc1O	ALR H2O2 inh 95.0
O=C(c1ccc(-c2ccccc2)cc1)C1CCCN(Cc2ccncc2)C1 (configuration not stated)	none
COc1cccc(-c2nc(CSCC(=O)NCC3CCCO3)c(C)o2)c1 (configuration not stated)	ALR H2O2 inh 99.1
Cc1cc(C)c2c(N)c(C(=O)C(C)(C)C)sc2n1	none
Cn1cc(C(=O)N/N=C/C2=C(N3CCOCC3)C(=C/c3ccc([N+](=O)[O-])cc3)/CC2)ccc1=O	none (no result: ALR H2O2 inh, SUMO HTRF inh)
COc1ccc(S(=O)(=O)N2CCOCC2)cc1NC(=O)c1cc2c(s1)CCCC2	none
Cc1cc([N+](=O)[O-])nn1CC(=O)N/N=C/c1ccccc1O	H9c2 protect 58
O=C(N1CCOCC1)N1c2ccccc2Sc2ccccc21	ALR H2O2 inh 99
Nc1nc(SCC(=O)N2CCN(c3ccccc3)CC2)n[nH]1	none
CCN(CC)CCNC(=S)Nc1ccc2nc(N3CCN(C)CC3)cc(C)c2c1	none
CCOC(=O)C1=C(N)Oc2cc(O)ccc2C1c1ccccc1 (configuration not stated)	none
Nc1nnc(-c2cc3c(ccc4ccccc43)oc2=O)s1	SUMO HTRF inh 65.5 (no result: H9c2 protect, ALR H2O2 inh, NTR1 agonist)
Cc1[nH]c2ccccc2c1SCC(=O)N1CCN(c2ccccc2)CC1	ALR H2O2 inh 91.2
CC(C)(C)c1cc(C(=O)N/N=C/c2ccc(O)cc2)n(-c2ccccc2)n1	ALR H2O2 inh 94
COCc1ccc(C(=O)N2CCCC(Nc3ccc(C(C)C)cc3)C2)o1 (configuration not stated)	ALR H2O2 inh 93.3
CCCCc1nnc(SCC(=O)Nc2nccs2)n1C	none
O=C(CSC1=NCCN1)Nc1cccc([N+](=O)[O-])c1	ALR H2O2 inh 99
CCC(C)/C(C)=N/NC(=O)c1ccc(COc2ccc(Cl)c(C)c2)cc1 (configuration not stated)	ALR H2O2 inh 99 (no result: NTR1 agonist)
O=C(O)Cc1ccc(NC(=O)Nc2ccc(Br)cc2)cc1	none
CCn1c2ccc(C)cc2c2nnc(NN)nc21	ALR H2O2 inh 98.8
Cc1ccc(S(=O)(=O)N2C(=O)CCC2C(=O)Nc2ccc3c(c2)OCCO3)cc1 (configuration not stated)	none
O=C(NC(=S)Nc1ccc2c(c1)OCO2)c1ccccc1	none
CC(=O)Nc1cc(-c2cccc(CO)c2)cn2c(-c3ccc(C(C)=O)cc3)cnc12	none (no result: ALR H2O2 inh, NTR1 agonist, SUMO HTRF inh)
